Experimental data taken from the supplement of paper PMC7057948, “A genome-wide approach for identification and characterisation of metabolite-inducible systems” (Nature Communications, 2020).

What was measured:
Test in all cases: relative induction of RFP reporter vs primary effector (background-corrected); higher = stronger activation of the biosensor
Details in all cases: inducer concentration 5 mM; 6 h; Cupriavidus necator H16; minimal medium + 0.4% gluconate
[1] = system: AcoR/P_H16_RS19445 acetoin biosensor (pEH052)
Method: (§1)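 C. necator H16 strains, each carrying one of 21 transcription factor/inducible promoter–mRFP biosensor plasmids, were grown in minimal medium in 96-well plates (robotic platform). Each was exposed to 46 structurally or metabolically related compounds at 5 mM at 30 °C. OD-normalised RFP fluorescence was read 6 h later and expressed as relative induction (%) = 100 × (FL compound − FL uninduced)/(FL primary inducer − FL uninduced); mean of n=4.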

[2] = system: AraC/P_araBAD L-arabinose biosensor (pEH176)
Method: as §1

[3] = system: BadR/P_H16_RS27200 cyclohexanecarboxylate biosensor (pEH159)
Method: as §1

[4] = system: BenM/P_H16_RS09790 benzoate biosensor (pEH148)
Method: as §1

[5] = system: FdsR/P_H16_RS03165 formate biosensor (pEH134)
Method: as §1

[6] = system: GabR/P_H16_RS23655 GABA biosensor (pEH256)
Method: as §1

[7] = system: HpdR/P_H16_RS18295 3-hydroxypropanoate biosensor (pEH010)
Method: as §1

[8] = system: KynR/P_H16_RS14030 L-kynurenine biosensor (pEH136)
Method: as §1

[9] = system: NahR/P_H16_RS08125 salicylate biosensor (pEH042)
Method: as §1

[10] = system: OapR/P_H16_RS01330 beta-alanine biosensor (pEH147)
Method: as §1

[11] = system: PcaQ/P_H16_RS30145 3,4-dihydroxybenzoate biosensor (pEH161)
Method: as §1

[12] = system: PhgR/P_H16_RS05530 phenylglyoxylate biosensor (pEH155)
Method: as §1

[13] = system: PhhR/P_H16_RS18365 L-phenylalanine biosensor (pEH137)
Method: as §1

[14] = system: SauR/P_H16_RS13695 sulfonatoacetate biosensor (pEH157)
Method: as §1

[15] = system: TtdR/P_H16_RS10665 tartrate biosensor (pEH083)
Method: as §1

[16] = system: XdhR/P_H16_RS05055 xanthine biosensor (pEH154)
Method: as §1

[17] = system: heterologous inducible system pEH002 (rhamnose/acrylate/cumate/itaconate set)
Method: as §1

[18] = system: heterologous inducible system pEH020 (rhamnose/acrylate/cumate/itaconate set)
Method: as §1

[19] = system: heterologous inducible system pEH040 (rhamnose/acrylate/cumate/itaconate set)
Method: as §1

[20] = system: heterologous inducible system pEH086 (rhamnose/acrylate/cumate/itaconate set)
Method: as §1
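Also: RFP excited at 585 nm with emission read at 620 nm, culture medium blanks subtracted from fluorescence and absorbance prior to normalisation.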

| Structure (SMILES) | relative induction of RFP reporter [1] | relative induction of RFP reporter [2] | relative induction of RFP reporter [3] | relative induction of RFP reporter [4] | relative induction of RFP reporter [5] | relative induction of RFP reporter [6] | relative induction of RFP reporter [7] | relative induction of RFP reporter [8] | relative induction of RFP reporter [9] | relative induction of RFP reporter [10] | relative induction of RFP reporter [11] | relative induction of RFP reporter [12] | relative induction of RFP reporter [13] | relative induction of RFP reporter [14] | relative induction of RFP reporter [15] | relative induction of RFP reporter [16] | relative induction of RFP reporter [17] | relative induction of RFP reporter [18] | relative induction of RFP reporter [19] | relative induction of RFP reporter [20] |
| --- | --- | --- | --- | --- | --- | --- | --- | --- | --- | --- | --- | --- | --- | --- | --- | --- | --- | --- | --- | --- |
| O=C(O)CC(=O)C(=O)O [oxaloacetate] | 0.0874% | -0.00919% | -0.113% | -0.0305% | 2.96% | -0.991% | 0.0505% | -0.384% | 0.0244% | 0.302% | -0.0492% | -0.502% | -0.153% | 0.016% | -0.0827% | -0.199% | 0.0189% | -0.323% | -0.91% | -0.0639% |
| NCC(N)C(=O)O (configuration not stated) [2,3-diaminopropanoate] | 0.396% | 0.013% | – | 0.0534% | -1.38% | -1.16% | 0.349% | -0.43% | 0.0162% | 0.656% | -0.0605% | -0.221% | 0.0532% | -0.0132% | -0.586% | -0.1% | 0.0204% | -0.419% | 2.94% | 0.484% |
| NCCc1ccc(O)c(O)c1 [dopamine] | 0.498% | -0.00264% | – | 0.0224% | 2.79% | 0.204% | 0.166% | 0.568% | 0.0188% | 0.108% | 0.356% | 0.249% | 0.138% | 0.18% | 1.41% | 0.0292% | 0.0361% | 0.433% | 1.22% | 0.396% |
| Cn1c(=O)c2c(ncn2C)n(C)c1=O [caffeine] | 3.23% | 0.0778% | – | 0.0418% | 5.81% | -0.00438% | 0.0271% | 1.64% | 0.0392% | 0.545% | 0.0177% | -0.541% | 1.57% | 0.0139% | 0.808% | 0.33% | 0.0111% | -0.176% | 1.6% | 0.797% |
| O=C(O)[C@@H](O)[C@@H](O)[C@H](O)[C@@H](O)C(=O)O [glucarate] | 16.6% | -0.00794% | – | 0.00581% | -1.03% | 0.559% | 0.059% | 0.0265% | 0.0258% | 0.058% | 0.00441% | -0.232% | -0.08% | -0.0162% | -0.0655% | 0.202% | 0.0271% | 0.067% | 0.131% | 0.127% |
| C[C@H](N)C(=O)O [L-alanine] | -2.72% | -0.0291% | – | -0.053% | -2.12% | -2.55% | -0.329% | -0.519% | 0.00167% | -0.209% | -0.263% | -0.259% | -0.741% | -0.0427% | -0.256% | -0.737% | -0.00357% | -1.6% | -1.7% | -0.23% |
| Oc1cccc(O)c1 [resorcinol] | 1.11% | -0.0083% | – | 0.0215% | 3.2% | -1.35% | -0.13% | -0.206% | 0.04% | -1.51% | -0.109% | 0.115% | 0.365% | 0.0138% | 1.74% | -0.161% | -0.00943% | -0.947% | 0.407% | -0.0428% |
| OC[C@@H](O)[C@@H](O)[C@H](O)[C@H](O)CO [D-mannitol] | 4.32% | -0.00626% | -0.47% | 0.00493% | -0.914% | -0.506% | -0.0887% | 0.488% | 0.0228% | -0.205% | 0.0552% | -0.267% | 0.344% | 0.0255% | 0.195% | -0.267% | -0.000622% | -0.0264% | 0.166% | 0.0103% |
| O=C(O)C1=CCCCC1 [cyclohexene-1-carboxylate] | 2.55% | -0.0101% | – | 156% | -3.7% | -1.27% | -0.493% | 0.423% | -0.00892% | 1.03% | -0.0381% | -0.121% | -0.244% | 0.0222% | 0.391% | 0.161% | 0.0231% | 0.24% | 1.34% | 0.551% |
| O=C(O)/C=C\C=C/C(=O)O [cis,cis-muconate] | -0.277% | -0.0203% | – | -0.00774% | 0.498% | -1.92% | 0.114% | 0.571% | 0.022% | 0.13% | -0.0137% | -0.341% | -0.13% | -0.0287% | 0.125% | -0.143% | -0.00409% | 0.263% | 0.756% | 0.0837% |
| O=C(O)c1ccc(O)cc1 [4-hydroxybenzoate] | 0.234% | -0.0125% | – | -0.00462% | 1.94% | -0.622% | 0.357% | -0.184% | 0.159% | -0.798% | 212% | -0.153% | -0.483% | -0.0101% | 0.895% | -0.191% | 0.0183% | -0.27% | -0.0264% | 0.318% |
| NCC(O)C(=O)O (configuration not stated) [3-amino-2-hydroxypropanoate] | -0.589% | 0.017% | – | -0.00343% | -6.17% | -1.08% | -0.132% | -0.0139% | 0.0227% | 33.2% | -0.0272% | -0.304% | -0.491% | 0.0914% | 0.315% | -0.317% | 0.0153% | -1.25% | 0.821% | 0.238% |
| CC(N)CC(=O)O (configuration not stated) [3-aminobutanoate] | 0.0935% | -0.0347% | – | 0.00428% | -2.98% | -1.28% | -0.191% | -0.097% | 0.00216% | 57.8% | 0.0297% | 0.0503% | -0.0355% | -0.0365% | 0.625% | 0.412% | 0.0041% | -0.315% | 0.21% | 0.139% |
| O=C(O)C1=C[C@@H](O)[C@@H](O)[C@H](O)C1 [shikimate] | 0.0178% | -0.00161% | – | -0.000316% | -2.48% | -0.317% | 1.03% | -0.0973% | 0.00146% | 0.246% | 2.49% | -0.587% | 0.165% | 0.0792% | -0.0735% | -0.446% | -0.00769% | -0.782% | -0.0558% | 0.188% |
| N[C@@H](CC(=O)O)C(=O)O [L-aspartate] | -1.54% | -0.0179% | – | -0.0325% | 3.34% | -1.17% | -0.138% | -0.00294% | 0.0255% | 0.356% | -0.0549% | -0.232% | 0.437% | 0.0772% | -0.474% | -0.175% | 0.02% | -0.78% | -1.36% | 0.389% |
